Laboratory results taken from PubChem BioAssay.
“And” between values parts separate entries of the source, which are not always exact repeats. Identical values can stand only once.

Target: Carbonic anhydrase 2 (Homo sapiens) (UniProt P00918)
Assay: compounds binding carbonic anhydrase 2 – biochemical, small-molecule microarray, Alexa647-labelled CAII, profiling panel (AID 1122)
Conditions: CAII-A647 binding fluorescence, higher = more signal

| SMILES | composite z-score |
| --- | --- |
| C=C[C@@H](C)[C@H](O)c1ccc(O)c2ccccc12 | -0.211 and -0.59 |
| CCOC(=O)C[C@H]1[C@H](OC(=O)c2ccccc2-c2ccccc2)[C@@H](NC(=O)Cc2ccc(OC)cc2)c2cc(OCCCO)ccc2N1C(=O)c1ccc2ccccc2n1 | -0.156 and 0.0959 |
| COCn1c2ccccc2c2nnc(C(C)=O)nc21 | 0.158 and -0.258 |
| C[C@@H](ON=C1[C@H]2CCn3c(=O)n(-c4ccccc4)c(=O)n3[C@H]2[C@H](O)[C@@H]2O[C@H]12)c1cn([C@H](CO)Cc2ccccc2)nn1 | -0.0324 |
| COC(=O)C1=C(C)N(Cc2ccccc2)[C@]23O[C@](C(=O)OC)(C(=O)N2[C@@H]1c1ccccc1)[C@H]1C(=O)N(C)C(=O)[C@H]13 | 0.354 and 0.309 |
| C[C@@H]1CC[C@H]2C(=O)N3[C@@H](CC[C@@H](C)[C@@H]3c3ccc(-c4ccco4)cc3)C(=O)N2[C@H]1c1ccc(-c2ccco2)cc1 | 0.688 and 0.645 |
| CCOC(=O)NN=C1C[C@@H](O)[C@@H](O)[C@@H]2[C@@H]3C(=O)N(Cc4ccc5c(c4)OCO5)C(=O)[C@@H]3CC[C@@H]12 | -0.158 |
| C=CCN(C(=O)C(c1cccs1)N(C(=O)/C=C\C(=O)O)c1ccc(CCO)cc1)c1ccc(OC)cc1 (configuration not stated) | 0.89 and -0.733 |
| CC(CO)N1C(=O)[C@@H]2C3C(=O)OCCC=C[C@H]3OC23C=CCN(c2ccc(Cl)cc2)C(=O)[C@@H]13 (some centres not stated) | 0.889 and 0.596 |
| C#CCN1C(/C=C/c2ccccc2)C(=O)OC[C@H]1c1ccccc1 (some centres not stated) | -0.114 and 0.493 |
| C[C@@H]1CN2[C@@H](CC[C@@H](C)[C@@H]2c2ccc(Br)cc2)C(=O)O1 | -0.366 and -0.303 |
| C=CCN(C(=O)C(c1cccs1)N(CCOCCO)C(=O)/C=C\C(=O)O)c1ccc(OC)cc1 (configuration not stated) | -0.655 and -0.65 |
